High-throughput results: PubChem BioAssay, National Center for Advancing Translational Sciences (NCATS)
CHX counter – counter-screen hit for Shiga toxin inhibitors, cycloheximide | cell reporter, cycloheximide protein synthesis inhibition counterscreen | max response, % | 12% of 300,000 active | AID 2314; in the data active = max response mostly above about 13%, no sharp cut-off; inactive = mostly below about 14%; also: read at 38.3 µM for the half of the compounds with a filed dose; 0% is about no effect
SARS PLpro yeast – inhibitors of SARS-CoV papain-like protease in yeast; S. cerevisiae expressing SARS-CoV PLpro, growth rescue; Potency, µM (titrated, usually from 32.9 µM), inactives show at the top dose activity, positive = growth rescue, most hits filed as activators; 0.19% of 330,000 active; AID 485353; calls by dose curve; also: potency is read from the fitted curve at half-maximal effect; 0% is about no effect; nearly all actives have a fitted effect of over 55% in size
Shiga inhibitor – blocks Shiga toxin action in Vero cells. Vero cells, Shiga toxin protein synthesis inhibition reporter. 9.2% of 290,000 active. inhibition, % at 38.7 µM. AID 2315; in the data active = inhibition mostly above about 28%, no sharp cut-off; inactive = mostly below about 43%; also: 0% is about no effect
Pf growth 96h – P. falciparum growth inhibition at 96 hour, primary screen for plastid delayed-death inhibitors; Potency, µM (highest dose often 28.7 µM), inactives show at the highest dose activity change, negative = inhibition, most hits filed as inhibitors; 6.9% of 320,000 active; P. falciparum luciferase reporter growth, 96 h; AID 504834; also: potency is read from the fitted curve at half-maximal effect; % is scaled to controls: 0 for no effect and ±100 for the full control effect
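P. falciparum expressing integrated firefly luciferase grown in erythrocytes (2% hematocrit, 0.05% parasitemia final) with compounds for 96 hours at 37 C, 5% CO2. Growth inhibition read as loss of luminescence after adding luciferase detection reagent.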
Pf growth 48h – inhibits P. falciparum growth in the first generation, 48 h | P. falciparum luciferase growth in erythrocytes, 48 h | Potency, µM (series often up to 28.7 µM), without a hit: at the highest dose activity change, negative = inhibition, usual class: inhibitors | 5.9% of 310,000 active; also: potency is read from the fitted curve at half-maximal effect; % is scaled to controls: 0 for no effect and ±100 for the full control effect
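First compound was added to culture medium, then infected red cells at 0.1% parasitemia and 2% hematocrit (final). After incubation at 37 C under 5% CO2, luciferase detection reagent was dispensed and light output recorded.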
NS1 function inh – influenza NS1 inhibition | Potency, µM (doses to about 46.1 µM), without a hit: top-dose activity, positive = more growth | 0.4% of 270,000 active; calls by dose curve; also: potency is read from the fitted curve at half-maximal effect; actives are rising curves; nearly all actives have a fitted effect of over 50% in size
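A cell-based growth assay was used: compounds that relieve NS1-induced slow growth of budding yeast raise OD600. Assay medium was yeast nitrogen base with ammonium sulphate and -URA supplement, pH 6.0, with 2% galactose.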
* marks the source's active call; other numbers are inactive results; i = inactive; ? = inconclusive; / = no result given; [ ] = dose if it differs, or a comment. An excerpt weighted towards active compounds, which were near 21% of everything screened. Unless noted, calls follow the shape of the dose curve; as a rule, active = well fitted inhibition curve with a large enough effect; inconclusive = small, poorly fitted or top-dose-only effect, or another doubt; inactive = no such curve, though single readings can be large or run the other way.

SMILES	CHX counter	SARS PLpro yeast	Shiga inhibitor	Pf growth 96h	Pf growth 48h	NS1 function inh
CCOC(=O)N1CCC(N2Cc3cccc(C(=O)Nc4ccccc4OC)c3C2=O)CC1	2	-2%	-10	?	9.3µM*	20%
C(=N\N=C\c1cccnc1)/c1cccnc1	40*	13%	26*	?	?	2%
CCCSc1nc(N)c2c3c(sc2n1)CN(C)CC3	16	-1%	35	?	?	-2%
COc1ccc(N=Nc2[nH]c3ccc(C)cc3c2O)cc1	22*	-4%	35*	?	27%	-2%
COc1ccccc1C(=O)Nc1nc(-c2ccc3c(c2)OCCO3)cs1	28*	1%	57*	0%	7%	/
O=C(CN1C(=O)C2CC=CCC2C1=O)Nc1nc2ccccc2s1 (stereo not given)	28*	3%	52*	89%	52%	/
O=C(COc1cc(Cl)c(Cl)cc1Cl)Nc1cccc(O)c1	38*	-3%	115*	-100%	-53%	-6%
COC(=O)c1ccc(NS(=O)(=O)NC(=O)c2cn(C)c3ccccc23)cc1	6	-3%	10	19%	25%	2%
O=C(CCn1cnc2ccccc2c1=O)Nc1ccc(S(=O)(=O)N2CCCC2)cc1	1	/	4	12%	?	-12%
COC(=O)C1CCN(C(=O)[C@H](C)NC(=O)C2CC(=O)N(c3ccc(F)cc3)C2)CC1 (stereo not given in full)	2	-3%	2	-21%	-11%	2%
Cc1cc2nc(-c3ccc(SCC(=O)N4CCN(C(=O)c5ccco5)CC4)nc3)[nH]c2cc1C	20*	-7%	26*	-14%	?	?
Clc1ccc(CSc2nnc(-c3ccccn3)n2Cc2ccco2)c(Cl)c1	4	6%	32	15µM*	?	-33%
CC(=O)NCCC(=O)Nc1cc(S(=O)(=O)N2CCOCC2)ccc1Oc1ccc(F)cc1	/	-10%	/	0%	?	/
O=C(COc1ccc(S(=O)(=O)NC2CCCCC2)cc1Cl)NCc1ccc2c(c1)OCO2	-5	?	2	/	-8%	10%
Cc1cc2oc(=O)cc(C)c2cc1NC(=O)CCC(=O)O	-2	6%	-3	-2%	/	-9%
CCOC(=O)c1[nH]c(CN2CCN(c3ccc(OC)cc3)CC2)c(C(=O)OCC)c1C	-2	-3%	5	6.6µM*	9.3µM*	-2%
CCc1ccc(NC(=O)COC(=O)Cn2cnc3ccccc32)cc1	/	1%	/	42%	-1%	/
Cc1n[nH]c(=S)n1-c1ccccc1	5	1%	2	?	?	4%
Cc1ccc(NC(=O)c2ccc(Nc3ccccc3F)nc2)cc1	40*	-8%	15	5.9µM*	68%	9%
Cc1ccc(-c2c(C(=O)N/N=C/c3sccc3C)nnn2-c2nonc2N)cc1	-7	-3%	-2	0.93µM*	?	3%
COc1ccc(N2C(N)=NC(N)=NC2(C)C)cc1	1	4%	-29	?	0.033µM*	16%
CC(C(=O)N1CCOCC1)N1C(=O)c2cccc3cccc(c23)C1=O (stereo not given)	-1	0%	20	-2%	4%	5%
COc1cccc(N2CC(NC(=O)C(=O)c3c[nH]c4ccccc34)CC2=O)c1 (stereo not given)	/	0%	/	2%	?	/
CCOc1ccccc1NC(=O)N1CCc2ccccc2C1	19*	-7%	22	-18%	?	-45%
CC(=O)Nc1sc(N/N=C\c2cccc(Cl)c2)nc1-c1cccs1	19*	14%	9	?	?	6%
SMILES	CHX counter	SARS PLpro yeast	Shiga inhibitor	Pf growth 96h	Pf growth 48h	NS1 function inh
CC1=C[N+](=O)c2ccccc2[N+]1=O	/	/	/	/	/	0%
O=C(CNC(=O)c1cn2ccccc2n1)Nc1ccc(F)c(F)c1	/	-12%	/	146%	92%	/
CCCC1(C(=O)OCC)NC(c2ccc(N(C)C)cc2)C2C(=O)N(c3ccc(OCC)cc3)C(=O)C21 (stereo not given)	-5	3%	-14	?	12µM*	-33%
CC(Oc1ccc2c3c(c(=O)oc2c1)CCCC3)C(=O)NCc1cccnc1 (stereo not given)	7	?	-7	?	-3%	9%
CC(C)=Cc1oc2ccc([N+](=O)[O-])cc2c1N1CC(C)OC(C)C1 (stereo not given)	-4	-3%	20	6%	19%	/
CCn1ncc2c(OCc3ccc(C#N)cc3)cc(C)nc21	-2	-10%	-18	15µM*	/	-46%
CC(=O)OCC#CCSc1nc2ccccc2n1C	1	22µM*	6	-7%	2%	-33%
CC[C@@H]1C/C=C\Cc2ccccc2[C@@H](C(=O)C[C@@H](O)CC(C)=O)OC1=O	/	1%	/	/	/	/
CC(CCc1ccccc1)NC(C)C(O)c1ccc(O)cc1 (stereo not given)	-3	1%	-9	1.9µM*	?	-5%
CCOC(=O)c1c(NC(=O)COC(=O)c2ccc(NC(=O)CC#N)cc2)sc(C(=O)NC)c1C	/	-3%	/	-26%	13µM*	/
COc1cccc(CN2C(=O)c3cccc(N)c3C2=O)c1	1	-7%	14	24%	27%	-39%
Cc1cc(NS(=O)(=O)c2ccc(NC(=S)NC(=O)c3ccc(Br)cc3)cc2)no1	-2	7%	4	1%	5%	5%
CCOC(=O)C(=O)Nc1ccccc1C(=O)NCc1ccccc1	33*	0%	85*	?	11%	-3%
Cc1[nH]n(-c2ccccc2)c(=O)c1N=Nc1cccc(Cl)c1	3	3%	15	221%	67%	11%
Cc1c(Cl)cccc1N1C(=O)CC(N(O)c2ccccc2)C1=O (stereo not given)	8	0%	6	/	13%	-2%
CC(OC(=O)c1ccc(NS(=O)(=O)c2cccs2)cc1)C(=O)N(C)C1CCCCC1 (stereo not given)	0	24%	-5	-21%	-11%	15%
CN(C(=O)c1ccoc1)c1ccccc1I	-3	/	25	/	/	/
Cc1cc(C(=O)OCC(=O)Nc2ccccc2)c(C)o1	2	0%	16	0%	6%	2%
CCOc1ccc(S(=O)(=O)N2CCOCC2)cc1NC(=O)CN1C(=O)NC2(CCCCC2)C1=O	/	-7%	/	0%	-9%	/
NC(=O)c1ccc(NC(=O)c2cccc3c2OCCCO3)cc1	-2	-1%	-11	35%	43%	0%
CCc1cc2c(=O)[nH]c(-c3ccccn3)nc2s1	89*	?	126*	3.3µM*	?	-88%
O=C(CSc1ncccn1)n1c2c(c3ccccc31)CCCC2	33*	-12%	52*	7%	39%	-31%
O=C(NCC1CCCO1)c1ccc(Cl)c(S(=O)(=O)N2CCCCC2)c1 (stereo not given)	-2	0%	-5	2%	?	-3%
